Drawing on PubChem BioAssay AID372 (MTDP, 2006), this text covers inhibition for 103 molecules.

Structures are written as SMILES. In all, about 100,000 compounds went through this assay and about 770 (0.77%) were called active. The sample holds actives, similar compounds and a random draw of the others, so the mix is not that of the screen. A number with no mark means an inactive call. No stated cut-off is given here; in the data, active means inhibition above about 50%; inactive means the rest.

The target of the test is Gag-Pol polyprotein (Human immunodeficiency virus type 1 group M subtype B (isolate HXB2)) (UniProt P04585). In words: RNase H inhibition, HIV 1 Gag Pol polyprotein, FRET biochemical assay, screening (AID 372). Conditions: HIV-1 RT RNase H, FRET RNA/DNA substrate fluorescence; at 10 µM; active compounds read high.
As a reminder, the inhibition is the percentage by which the read-out fell short of the control. Take `Fc1ccccc1OCCn1ccnc1`: the inhibition is 7%. For `COc1cccc(N2C(=O)/C(=C/c3ccc(O)c(O)c3)SC2=S)c1` the value was 75% (active). For `O=C1C(=O)N(c2nc3ccccc3s2)C(c2ccccc2F)/C1=C(/O)c1ccccc1` (stereo not drawn) the value was 8%; for `Cc1ccc(N(CC(=O)NCCOc2ccc(F)cc2)S(=O)(=O)c2ccccc2)cc1C`, 5%. With `S=C(NCCc1ccccn1)Nc1ccc(Cl)c(Cl)c1` the figure was 59% (active). `CC(C)(C)c1ccc(C(=O)NCCSc2ccc(Cl)cc2)cc1`: the inhibition was 19%. In the case of `O=C(Nc1nc2ccc3ccccc3c2s1)c1ccc(C(=O)c2ccccc2)cc1`, the inhibition is 18%. With `Cc1cc(C)c2oc(-c3ccc(C)c(NC(=O)COc4cccc(C)c4C)c3)nc2c1` the figure was 0%; with `CC1=C(C(=O)Nc2ccc(Br)cc2)C(c2ccccc2)NC(=O)N1` (stereo not drawn), 18%.

Consider `COc1ccc(C(=O)NNC(N)=S)cc1`, for which the inhibition was 0%.

Turning to `COc1cc(OC)c(OC)cc1CN1CCN(Cc2ccccn2)CC1`, the inhibition was 5%. With `N#Cc1ccccc1COc1ccc(/C=C2/NC(=S)NC2=O)cc1` the figure was 23%. With `Cc1ccc(-c2nc3ccccc3o2)cc1NC(=O)c1cccc(Cl)c1Cl` the figure was 43%; with `Cc1cc2ncn(S(=O)(=O)c3cc([N+](=O)[O-])ccc3Cl)c2cc1C`, 57% (active); with `COc1ccc2oc(=O)c(-c3csc(Nc4ccc(Cl)cc4)n3)cc2c1`, 57% (active). With `CC(c1ccccc1)C1CC(=O)N(c2ccc(F)cc2)C1=O` (stereo not drawn) the figure was 0%.

Take `NC1=NC(=O)/C(=C/c2ccc(OS(=O)(=O)c3cccc([N+](=O)[O-])c3)cc2)S1`: the inhibition is 25%.

`CCOc1ccc(C(=O)Nc2ccc(NC(=O)c3ccccc3)cc2)cc1[N+](=O)[O-]`: the inhibition is 56% (active). With `CC(C)c1ccccc1OCCCN1CCCCC1` the figure was 56% (active).

With `CCCC(=O)Nc1c(C)ccc2nsnc12`, the inhibition was 0%. `Cc1cccc(C=Nn2c(-c3ccccc3)n[nH]c2=S)c1`: the inhibition is 22%. For `O=C1NC(=O)N(Cc2ccco2)C(=O)/C1=C\c1ccc(-c2ccc(Cl)cc2Cl)o1` the value was 58% (active); for `COc1ccc(NCC(O)Cn2c3ccc(Cl)cc3c3cc(Cl)ccc32)c(OC)c1` (stereo not drawn), 27%; for `CCOC(=O)CNC(=O)c1cc(C(=O)OC)cc([N+](=O)[O-])c1`, 52% (active). For `COc1cc(/C=C2\SC(=S)NC2=O)cc(Br)c1OC(C)=O` the value was 4%. Take `N=C1S/C(=C\c2ccc(N3CCOCC3)cc2)C(=O)N1c1ccc(Br)cc1`: the inhibition is 53% (active). As for `Cc1cccc(-c2nc3cc(NC(=O)Cc4ccccc4)ccc3o2)c1`, the inhibition was 12%. In the case of `O=C(NC(=S)Nc1cccc(-c2nc3cc(Cl)cc(Cl)c3o2)c1)c1ccccc1Cl`, the inhibition is 19%. For `O=C(Cn1cc(/C=C2/C(=O)NC(=O)N(c3ccc(Cl)cc3)C2=O)c2ccccc21)Nc1ccccc1` the value was 11%. Regarding `COc1ccc(-n2c(C)cc(/C=C(\C#N)C(=O)Nc3ccccc3)c2C)cc1`, the inhibition is 11%. Consider `CCOc1ccc(CN2CCN(C(=O)c3cccs3)CC2)cc1`, for which the inhibition is 5%. Regarding `COc1ccc(/C=C(\C#N)c2ccc(Cl)cc2)cc1OC`, the inhibition was 20%. As for `O=c1oc2ccccc2cc1-c1nn(-c2ccccc2)cc1/C=N/O`, the inhibition was 21%. With `Cc1ccc(-n2c(C)cc(/C=N/NC(N)=S)c2C)cc1` the figure was 15%; with `Cc1ccc(C(=O)Nc2ccc(-c3nc4cc5ccccc5cc4[nH]3)cc2)cc1[N+](=O)[O-]`, 80% (active). For `Cc1ccc2cc(C3=C/C(=C\c4c(Cl)cccc4Cl)C(=O)O3)ccc2c1` the value was 6%; for `O=C1C2C3C=CC(C3)C2C(=O)N1c1cccc2cccnc12` (stereo not drawn), 5%. For `O=C1CC(SC(=NCc2ccc3c(c2)OCO3)Nc2ccccc2)C(=O)N1` (stereo not drawn) the value was 0%. On to `Cc1cc([N+](=O)[O-])ccc1-c1ccc(C(=O)Nc2ccc3oc(-c4ccccc4)nc3c2)o1`, for which the inhibition was 15%. With `O=C(Nc1cccc(Cl)c1)Nc1cc(Cl)ccc1Cl` the figure was 0%; with `COC(=O)c1cc(C(=O)N2CCC(C(=O)OC)CC2)cc([N+](=O)[O-])c1`, 7%; with `CCCC1=C(C(=O)OCC)C(c2ccc(Cl)cc2Cl)NC(=O)N1` (stereo not drawn), 4%. On to `O=C(NC(=S)Nc1ccccc1[N+](=O)[O-])c1ccc(-c2ccccc2)cc1`, for which the inhibition was 13%. With `Cc1ccccc1NC(=O)c1cc(S(=O)(=O)Nc2ccc(Br)cc2)ccc1Cl` the figure was 10%.

In the case of `COc1cc(C=O)ccc1OCCOc1cccc(C)c1C`, the inhibition was 12%.

On to `C=CCc1cccc2cc(C(=O)Nc3ccc(Cl)c(Cl)c3)c(=O)oc12`, for which the inhibition is 62% (active). For `CC1=NN(C(=O)c2cccc(O)c2)C(O)(c2ccc(Br)cc2)C1` (stereo not drawn) the value was 8%. With `Cc1cc(C)c(OCCCCN2CCC(C)CC2)c(C)c1` the figure was 10%; with `CCCC1(CCC)NC(=S)N(c2nc3ccccc3s2)N1`, 7%; with `CCCC(=O)N1c2c(C)cccc2C(Nc2ccccc2C)CC1C` (stereo not drawn), 12%. With `COc1cc(C(=O)Nc2ccc(NC(=O)c3ccccc3)cc2)cc(OC)c1OC` the figure was 10%; with `Cc1cccc(NC(=O)c2cccnc2)c1`, 13%; with `N#C/C(=C/Nc1cccc(Cl)c1Cl)c1nc(-c2ccc3c(c2)OCO3)cs1`, 58% (active).

On to `O=C1/C(=C\c2ccc(-c3ccccc3[N+](=O)[O-])o2)SC(=S)N1C1CCS(=O)(=O)C1` (stereo not drawn), for which the inhibition is 23%. For `COc1ccc(N2C(=O)NC(=O)/C(=C\c3cc(I)c(OC)c(OC)c3)C2=O)cc1` the value was 7%; for `O=C(Cc1ccc(Cl)cc1)Nc1ccc2oc(-c3cccc(Br)c3)nc2c1`, 49%; for `COc1ccc(CNC(=O)c2ccc(Cl)c(Cl)c2)cc1`, 8%. With `COc1ccc(N2CC(C(=O)N/N=C/c3ccc(OC)c(OC)c3)CC2=O)cc1` (stereo not drawn) the figure was 3%; with `N#Cc1c(N)c(C#N)c(-c2ccco2)c2c1CCCC2`, 4%; with `COc1ccc(-n2cccc2/C=C2\C(=O)NC(=S)N(c3ccc(Br)cc3)C2=O)cc1`, 32%. For `O=c1oc2ccc3ccccc3c2cc1-c1nnc(NCc2ccc(F)cc2)s1` the value was 60% (active); for `Cc1ccc(C(=O)Nc2ccccc2)cc1[N+](=O)[O-]`, 7%; for `CCOc1ccc(C(=O)NC(=S)Nc2ccc(Cl)c(-c3nc4ccc(C)cc4o3)c2)cc1Cl`, 18%.

As to `Cc1ccc(S(=O)(=O)NC(=O)OC(c2ccccc2)C(F)(F)F)cc1` (stereo not drawn), the inhibition is 0%. With `COc1ccc(/C=C2\SC(=S)N(c3cccc(F)c3)C2=O)cc1O` the figure was 7%; with `COc1ccccc1NC(=O)C(=O)NCc1ccccc1`, 27%. Turning to `COc1cc(C2CC(=O)NC(SCc3ccccc3)=C2C#N)ccc1O` (stereo not drawn), the inhibition was 6%. With `O=C(N/N=C/c1ccc(Cl)c([N+](=O)[O-])c1)c1ccc(O)cc1` the figure was 22%; with `CCOC(=O)c1c(N)n(CCOC)c2nc3ccccc3nc12`, 0%. With `COc1ccc(OS(=O)(=O)c2cc(Cl)c(Cl)cc2Cl)cc1` the figure was 31%. With `COc1cc(C=C2C(=O)N(c3ccc(C)cc3)C(=S)N(c3ccc(C)cc3)C2=O)ccc1O` the figure was 0%; with `COc1ccc(C2=C(c3ccc(OC)cc3)C3(c4ccccc4)C(=O)C2(c2ccccc2)C2C(=O)N(c4ccc(Br)cc4)C(=O)C23)cc1` (stereo not drawn), 42%. Regarding `CC(=O)Nc1cccc(NC(=O)c2ccc(Cl)cc2Cl)c1`, the inhibition is 3%. Take `COc1ccc(/C=C2/SC(=O)N(CNc3ccc(Br)cc3C)C2=O)cc1`: the inhibition is 7%. Turning to `CN1CCN(C2=NC(=O)/C(=C/c3ccc4c(c3)OCO4)S2)CC1`, the inhibition was 8%.

`CCOC(=O)C1=C(C)N=c2s/c(=C\c3ccc(-c4cc(C)c(C)c([N+](=O)[O-])c4)o3)c(=O)n2C1c1ccc2c(c1)OCO2` (stereo not drawn): the inhibition is 50% (active).

Turning to `CCOC(=O)c1c(NC(=S)Nc2ccccc2)sc2c1CCCCC2`, the inhibition was 28%. For `Cc1cccc(C(=O)NC(=S)Nc2ccc(-c3nc4ccccc4s3)cc2)c1` the value was 35%. With `NC(=O)c1c(N)sc2c1CCCCCC2` the figure was 20%. With `Cc1ccc(-c2ccccc2)n1-c1ccccc1C(=O)O` the figure was 12%. As to `O=C(O)c1ccc(N2C(=O)CC(N3CCN(Cc4ccc5c(c4)OCO5)CC3)C2=O)cc1` (stereo not drawn), the inhibition is 12%. For `Cc1ccc2nc(NNC(=O)CCC(=O)O)nc(-c3ccccc3)c2c1` the value was 15%; for `O=S(=O)(c1ccc(-c2csc(Nc3ccc4c(c3)OCO4)n2)cc1)N1CCOCC1`, 8%. With `O=C(NCc1ccc(Cl)cc1)c1ccco1` the figure was 0%; with `Cc1ccc2oc(-c3ccc(NC(=O)/C=C\c4ccccc4)cc3)nc2c1`, 52% (active). Turning to `COc1ccc(N2C(=O)NC(=O)/C(=C/c3ccc(I)o3)C2=O)cc1`, the inhibition was 11%. Take `Cc1ccccc1S(=O)(=O)N=C1C=CC(=O)C(Cl)=C1`: the inhibition was 11%. With `CSCCOC(=O)C1=C(C)NC(=O)NC1c1ccc([N+](=O)[O-])cc1` (stereo not drawn) the figure was 22%; with `Cc1ccc(NC(=O)c2cccc([N+](=O)[O-])c2)cc1C`, 1%; with `Cc1cc(NC(=O)c2ccc(C(C)(C)C)cc2)ccc1NC(=O)c1ccccc1`, 7%. With `CC1=C(C)/C(=N\S(=O)(=O)c2ccc(C)cc2)C=C(N2CCOCC2)C1=O` the figure was 19%; with `COc1ccc(OC)c(/C=C/C(=O)c2c(-c3ccccc3)c3cc(Cl)ccc3[nH]c2=O)c1`, 50% (active); with `COC(=O)C1=C(C)N(C)C(=O)/C1=C\c1ccco1`, 11%. With `CCN1CCN(CC(O)COc2ccc(C(C)(C)C)cc2)CC1` (stereo not drawn) the figure was 0%; with `O=C(COc1ccc([N+](=O)[O-])cc1)Nc1ccc2oc(-c3ccccc3F)nc2c1`, 49%; with `CCOC(=O)C(=Cc1ccc(OCc2ccc([N+](=O)[O-])cc2)c(OC)c1)C(=O)OCC`, 59% (active). Regarding `Cc1ccc(/C=C2/SC(=S)N(CCCC(=O)Nc3cc(Cl)ccc3O)C2=O)cc1`, the inhibition is 16%.

Turning to `CCc1ccc2oc(-c3ccc(NC(=S)NC(=O)c4cccc(Cl)c4)cc3)nc2c1`, the inhibition is 17%. With `Cc1ccc(N2C(=O)/C(=C/c3ccc(Cl)cc3)SC2=S)cc1C` the figure was 5%; with `Cc1nc2ccccn2c1-c1csc(Nc2ccc([N+](=O)[O-])cc2)n1`, 14%; with `CC(/C=C/c1ccccc1)=N/NS(C)(=O)=O`, 3%. With `O=C(Nc1ccc(S(=O)(=O)N2CCCCC2)cc1)c1ccccc1Cl` the figure was 57% (active); with `Cn1c(-c2ccc(-c3nc4cnccc4n3C)cc2)nc2cnccc21`, 70% (active).
